Records with an inconclusive call do not appear. Values without a mark were called inactive. Calls of active or inactive are those of the source. Calls follow the shape of the dose curve; as a rule, active = well fitted cell-killing curve with a large enough effect in the repeat runs; inconclusive = weak or mixed curves, or effect the other way; inactive = flat fitted curve, though single readings scatter.
Assay: cAMP Responsive Elements (CRE) small molecule antagonists, cell-based qHTS assay: qHTS cell viability counter screen (AID 2060913); also: nearly all actives have a fitted effect of over 40% in size
Conditions: CRE-bla HEK293T viability, CellTiter-Glo luminescence, 5 h; series mostly up to 92.4 µM; viability change, negative = cytotoxic: at the top concentration
How it was run: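 Cytotoxicity counter screen multiplexed with the CRE-bla antagonist read: HEK293T cells in DMEM with dialyzed FBS and 25 mM HEPES were treated 3 hrs under 0.25 uM final NKH477, then viability measured by CellTiter-Glo luminescence.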
% is scaled to controls: 0 for no effect and ±100 for the full control effect; potency is read from the fitted curve at half-maximal effect.

SMILES | viability change, negative = cytotoxic | Potency
CC(C)C(Br)C(=O)NC(N)=O (stereo not given) | 3.94% [at 42.5 µM] | –
CC1(C)CC(=O)CC(C)(C)N1[O] | 1.6% | –
CCOP(O)OCC | -1.76% | –
CCOP(=S)(Oc1ccc([N+](=O)[O-])cc1)c1ccccc1 (stereo not given) | -12.3% | –
Cc1cc(C)nc(Nc2ccccc2)n1 | 4.85% | –
C#CCC1=C(C)C(OC(=O)C2C(C=C(C)C)C2(C)C)CC1=O (stereo not given) | -13.6% | –
CSc1nc(N=[N+]=[N-])nc(NC(C)C)n1 | -1.09% | –
CC(=O)[O-].CC(=O)[O-].O.O.O.[Pb+2] | 1.19% | –
CN(C)c1ccccc1 | – | inactive
Cc1ccc([N+](=O)[O-])[c]2c1[O][Hg]2 | – | 11.9 µM (active)
CN=C=S | – | inactive
Cc1ccc2cc(C)ccc2c1 | -8.13% | –
Cl/C=C\Cl | 0.355% | –
O=C(O)C(F)(F)C(F)(F)C(F)(F)C(F)(F)C(F)(F)C(F)(F)C(F)(F)C(F)(F)C(F)(F)F | 7.1% | –
C#CCO | 3.21% | –
Clc1ccc(C(Cl)(Cl)Cl)cn1 | -0.327% | –
ClSC(Cl)(Cl)Cl | 4.36% | –
N#Cc1cccc(C#N)c1 | – | inactive
CC1=C(C(=O)O)N2C(=O)[C@@H](N)[C@H]2SC1 | 6.72% [at 18.9 µM] | –
CCCCN(CC)c1c([N+](=O)[O-])cc(C(F)(F)F)cc1[N+](=O)[O-] | – | inactive

SMILES | viability change, negative = cytotoxic | Potency
NCC(O)c1ccc(O)cc1 (stereo not given) | – | inactive
CCN(CC)C(=O)C(C)Oc1cccc2ccccc12 (stereo not given) | – | inactive
CC(C)CCCCCCCOP(=O)(Oc1ccccc1)Oc1ccccc1 | 2.47% | –
c1nc[nH]n1 | – | inactive
ClCc1cccnc1 | 1.86% | –
O=c1[nH]c2ccccc2c(=O)o1 | – | inactive
COP(=O)(OC)C(O)C(Cl)(Cl)Cl (stereo not given) | – | inactive
CC(C)N(C(=O)CCl)c1ccccc1 | – | inactive
Cc1cccc(C)c1NC(=O)CN1CCCC1=O | – | inactive
C=C(C)C#N | – | inactive
CCOC(=O)NC(C)(C)Cc1ccc(Cl)cc1 | -2.5% [at 42.5 µM] | –
N[C@@H](Cc1ccc(N(CCCl)CCCl)cc1)C(=O)O | – | inactive
CCCCCCCCOC(=O)c1ccc(C(=O)OCCCCCCCC)c(C(=O)OCCCCCCCC)c1 | 1.61% | –
Clc1cccc(Cl)c1Cl | – | inactive
CCC(CC)Nc1c([N+](=O)[O-])cc(C)c(C)c1[N+](=O)[O-] | – | inactive
CCCCCCCCCCCCCCC(Br)C(=O)O (stereo not given) | 6.01% | –
CCCCCCCCP(=O)(O)O | -1.7% | –
Clc1cc(C(Cl)(Cl)Cl)cnc1Cl | 0.231% | –
CNC(=O)Oc1cccc(C(C)C)c1 | 6.02% | –
O=C(CCCN1CCC2(CC1)C(=O)NCN2c1ccccc1)c1ccc(F)cc1 | -0.91% [at 42.5 µM] | –

From PubChem BioAssay (Tox21)
